The text below walks through data of PubChem BioAssay (NCATS).

Experiment [1] can be described thus: Quantitative High-Throughput drug screen in 47 multiple myeloma cell lines against the NCATS MIPE library collection: MM1R_ATCC cell viability assay (AID 1918981). Further: nearly all actives have a fitted effect of over 35% in size. The procedure, abridged:
(§1)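 Readout: median RLU from CellTiter-Glo after 5 min at room temperature. Preceding step was 48 h drug treatment of 500 cells/well at 37 °C, 5% CO2, with DMSO-only and media-only control wells.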

Experiment [2] in a line: Quantitative High-Throughput drug screen in 47 multiple myeloma cell lines against the NCATS MIPE library collection: LP1_DSMZ cell viability assay (AID 1918982). Further: nearly all actives have a fitted effect of over 35% in size. An outline of the steps: as §1
The nature of experiment [3]: Quantitative High-Throughput drug screen in 47 multiple myeloma cell lines against the NCATS MIPE library collection: KMS28PE_JCRB cell viability assay (AID 1918983). Further: nearly all actives have a fitted effect of over 35% in size. The procedure, abridged:
as §1

Experiment [4] can be described thus: Quantitative High-Throughput drug screen in 47 multiple myeloma cell lines against the NCATS MIPE library collection: KMS34_JCRB cell viability assay (AID 1918985). Further: nearly all actives have a fitted effect of over 40% in size. The procedure, abridged:
as §1

A short description of experiment [5]: Quantitative High-Throughput drug screen in 47 multiple myeloma cell lines against the NCATS MIPE library collection: OCIMY7_PLB cell viability assay (AID 1918987). Further: nearly all actives have a fitted effect of over 65% in size. An outline of the steps: as §1
Experiment [6] can be described thus: Quantitative High-Throughput drug screen in 47 multiple myeloma cell lines against the NCATS MIPE library collection: OPM1_PLB cell viability assay (AID 1918989). Further: nearly all actives have a fitted effect of over 40% in size. An outline of the steps: as §1
Experiment [7] is described as follows: Quantitative High-Throughput drug screen in 47 multiple myeloma cell lines against the NCATS MIPE library collection: U266_ATCC cell viability assay (AID 1919864). Further: nearly all actives have a fitted effect of over 35% in size. An outline of the steps: as §1
Experiment [8] in a line: Quantitative High-Throughput drug screen in 47 multiple myeloma cell lines against the NCATS MIPE library collection: L363_DSMZ cell viability assay (AID 1918984). Further: nearly all actives have a fitted effect of over 40% in size. The procedure, abridged:
as §1

Experiment [9] is described as follows: Quantitative High-Throughput drug screen in 47 multiple myeloma cell lines against the NCATS MIPE library collection: SKMM1_PLB cell viability assay (AID 1919863). Further: nearly all actives have a fitted effect of over 35% in size. On viability: series mostly up to about 46 µM. Particulars: SKMM1 myeloma viability, CellTiter-Glo ATP, 48 h; viability: stronger effect = lower value. The procedure, abridged: as §1
A short description of experiment [10]: Quantitative High-Throughput drug screen in 47 multiple myeloma cell lines against the NCATS MIPE library collection: OCIMY5_PLB cell viability assay (AID 1918988). Further: nearly all actives have a fitted effect of over 65% in size. An outline of the steps: as §1

Molecules are shown by their SMILES. Inconclusive results are not listed. A number with no mark means an inactive call. Activity calls are given as the source filed them. The call rests on the fitted dose curve; in most records, active means well fitted cell-killing curve with a large enough effect; inconclusive means small, poorly fitted or top-dose-only effect, or effect the other way; inactive means no such curve, though single readings can be large or run the other way.
Potency means the concentration at half of the fitted maximal effect.

`O=c1[nH]c2ccc(Cl)cc2c(N[C@@H]2CN3CCC2CC3)c1-c1nc2ccccc2[nH]1`: the Potency in experiment [1] was 0.0833 µM (active); in [2] it was 3.32 µM (active); in experiment [3] it was 2.35 µM (active); in [4], 0.0743 µM (active); in experiment [5] it was 0.059 µM (active); in experiment [6], 0.0526 µM (active). The Potency in [7] was 5.9 µM (active).
For the compound `CC1(N2CCC(n3c([C@@H]4CCCNC4)nc4ccccc43)CC2)CCCCCCC1`, the Potency in [1] is 14.8 µM (active); in experiment [2] it was 23.5 µM (active); in experiment [8], 6.62 µM (active); in experiment [6], 7.43 µM (active); in [7], 5.26 µM (active). Besides, the Potency entry in experiment [3] was “inactive”.
As to `CCNC(=O)C[C@@H]1N=C(c2ccc(Cl)cc2)c2cc(OC)ccc2-n2c(C)nnc21`, the Potency was 0.59 µM (active) in [1], 0.264 µM (active) in experiment [3], 2.64 µM (active) in experiment [5] and 0.372 µM (active) in [7].
For `CC(N[C@H]1C[C@H]1c1ccccc1)c1ccc2c(c1)OCCO2` (stereo not given in full), the Potency result in [2] and in experiment [6] was “inactive” in each case. Further, the Potency in [3] is 0.469 µM (active); in [7], 14.8 µM (active).
As to `CCN(CC)C(=O)c1ccc(C2=CC3(CCNCC3)Oc3cccc(O)c32)cc1`, the Potency entry in experiment [2], in [3] and in [6] was “inactive” each time.
As to `O=C1C=CC[C@@H]2[C@H]3CCCN4CCC[C@@H](CN12)[C@@H]34`, the Potency result in experiment [2], in experiment [8] and in experiment [4] was “inactive” throughout. The Potency in experiment [3] and in [7] was 16.6 µM (active) in each case. In [9], the viability is 117%.
In the case of `CC(C)(O)C(=O)Nc1ccc([N+](=O)[O-])c(C(F)(F)F)c1`, the Potency result in experiment [1], in experiment [3] and in experiment [4] was “inactive” throughout. For the same compound, the Potency in [5] was 7.43 µM (active); in experiment [6] it was 20.9 µM (active); in experiment [7], 18.7 µM (active).
Take `O=c1cccc2n1CC1CNC[C@H]2C1`: the Potency result in experiment [2], in experiment [3] and in experiment [4] was “inactive” each time. In addition, the Potency in experiment [6] and in [7] was 20.9 µM (active) throughout. Besides, the viability in experiment [9] was 142%.
For `C[C@]12CC[C@H](O)CC1=CC[C@H]1[C@H]3CCC(=O)[C@@]3(C)CC[C@@H]12`, the Potency result in [2], in experiment [3] and in [4] was “inactive” in each case. For the same compound, in experiment [9], the viability was 106%.
As to `CO[C@H]1CCC(O[C@H]2C[C@H]([C@]3(C)CC[C@]4(C[C@H](O)[C@@H](C)[C@@H]([C@@H](C)C=C(C)C(=O)[C@H](C)C[C@H](C)C(=O)O)O4)O3)O[C@]3(O[C@@H]([C@H]4O[C@@](O)(CO)[C@H](C)C[C@H]4C)C[C@H]3C)[C@H]2C)O[C@H]1C` (stereo not given in full), the Potency is 0.833 µM (active) in [2]; 3.72 µM (active) in experiment [3]; 0.148 µM (active) in experiment [8]; 1.18 µM (active) in experiment [4]; 0.132 µM (active) in experiment [10]; 0.418 µM (active) in experiment [6]. For the same compound, the Potency was 1.18 µM (active) in experiment [9] and 0.296 µM (active) in experiment [7].
In the case of `CN1CCN(c2ccc([N+](=O)[O-])c3no[n+]([O-])c23)CC1`, the Potency in experiment [2] is 18.7 µM (active); in experiment [3] it was 18.7 µM (active); in [8] it was 8.33 µM (active); in experiment [4] it was 14.8 µM (active); in [6] it was 18.7 µM (active); in experiment [9], 18.7 µM (active). Besides, in [7], the Potency was 18.7 µM (active).
As to `COc1ccc2c(c[n+](C)c3c4cc5c(cc4ccc23)OCO5)c1OC`, the Potency in [2] was 14.8 µM (active); in experiment [3] it was 4.69 µM (active); in experiment [8], 4.18 µM (active); in experiment [4], 4.18 µM (active); in [5] it was 2.96 µM (active); in experiment [6], 9.35 µM (active). In [7], the Potency was 5.9 µM (active).
Turning to `CC(O)=C(C#N)C(=O)Nc1cc(Br)ccc1Br`, in [2], the Potency entry was “inactive”. In addition, the Potency is 14.8 µM (active) in experiment [3], 1.66 µM (active) in experiment [10] and 20.9 µM (active) in [9].
In the case of `O=c1[nH]c2ccccc2n1C1CCN(Cc2ccc(-c3[nH]c4cc5ncnc5cc4nc3-c3ccccc3)cc2)CC1`, the Potency in experiment [2] was 20.9 µM (active); in experiment [3] it was 20.9 µM (active); in [8], 5.9 µM (active); in experiment [5], 8.33 µM (active); in [6] it was 2.64 µM (active); in experiment [9], 20.9 µM (active).
`CC(C)(C)[C@]1(O)C[C@@H]2OC(=O)C[C@@]23C(=O)O[C@@H]2OC(=O)[C@H](O)C213` (stereo not given in full): the Potency result in experiment [2], in experiment [3], in experiment [4], in experiment [6] and in experiment [7] was “inactive” each time.
On to `O=S(=O)(CC1CS1)c1ccc(Oc2ccccc2)cc1` (stereo not given), for which the Potency was 16.6 µM (active) in experiment [1], 18.7 µM (active) in experiment [6], 20.9 µM (active) in experiment [9] and 14.8 µM (active) in [7].
Take `CCc1c(C(=O)C(N)=O)c2c(OCC(=O)O)cccc2n1Cc1ccccc1`: the Potency result in experiment [2], in [4], in [6] and in experiment [7] was “inactive” each time. Moreover, the Potency in [3] is 7.43 µM (active).
With `COC1=CC(C)=C[C@@H](C)[C@@H](O)[C@@H](C)CC(C)=CC=C[C@H](OC)[C@H]([C@@H](C)[C@@H](O)[C@H](C)[C@@]2(O)C[C@@H](O)[C@H](C)[C@@H](C(C)C)O2)OC1=O`, the Potency in [2] was 0.0021 µM (active); in [3], 14.8 µM (active); in experiment [4], 0.003 µM (active); in experiment [6], 0.0235 µM (active).
As for `O=C(Oc1ccc([N+](=O)[O-])cc1)N1CCN(Cc2cccc(Oc3ccccc3)c2)CC1`, the Potency entry in experiment [2], in experiment [3], in experiment [4] and in experiment [6] was “inactive” in each case. The viability in [9] was 117%. The Potency in experiment [7] is 14.8 µM (active).
As to `O=C(O)CNC(=O)c1c(O)c2ccccc2n(Cc2ccccc2)c1=O`, the Potency entry in experiment [2], in [8], in experiment [4] and in experiment [6] was “inactive” each time.
As to `Cc1c(N)nc([C@H](CC(N)=O)NC[C@@H](N)C(N)=O)nc1C(=O)N[C@H](C(=O)N[C@@H](C)[C@H](O)[C@@H](C)C(=O)N[C@@H](C(=O)NCCc1nc(-c2nc(C(=O)NCCC[S+](C)C)cs2)cs1)[C@@H](C)O)C(O[C@H]1O[C@H](CO)[C@H](O)[C@@H](O)[C@@H]1O[C@H]1O[C@H](CO)[C@@H](O)[C@H](OC(N)=O)[C@H]1O)c1cnc[nH]1` (stereo not given in full), the Potency entry in [2] and in experiment [3] was “inactive” in each case. The Potency in [4] is 0.264 µM (active). In addition, the viability in experiment [9] is 89.3%.
`CSCC[C@@H](NC(=O)[C@@H](Cc1ccccc1)NC(=O)CNC(=O)CNC(=O)[C@@H](N)Cc1ccc(O)cc1)C(=O)O`: the Potency result in experiment [2], in experiment [3], in experiment [8], in [4] and in experiment [6] was “inactive” each time.

The viability is a read-out of living cells in per cent, often relative to untreated cells.
